NLRP3 yeast inh – NALP3 inflammasome inhibitors in reconstituted yeast, primary screen, luminescence, uHTS | Yeast reconstituted NLRP3/ASC/caspase-1, beta-gal luminescence, 24 h | inhibition, % at 10 µM | hit rate 0.39% among 330,000;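 active = inhibition of 50% or more; inactive = inhibition below 50%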
tim10-1 inh – growth inhibitors of tim10-1 mutant yeast, primary screen, luminescence, uHTS | hit rate 2.2% among 330,000 | inhibition, % at 20 µM | S. cerevisiae tim10-1 ts strain growth, BacTiter-Glo, 24 h;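 active = inhibition of at least 40%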;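 also: mutant grown at 25 °C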
tim23-1 inh – growth inhibitors of tim23-1 mutant yeast, primary screen, luminescence, uHTS; AID 463212, 2010; S. cerevisiae tim23-1 growth, BacTiter-Glo luminescence, 24 h; hit rate 1.3% among 330,000; inhibition, % at 20 µM;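 active = growth inhibition of the mutant yeast at or above 50%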;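 also: temperature-sensitive mutant grown at 25 °C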
TIM10 inh – growth inhibitors of isogenic TIM10 control yeast, primary screen, counter-screen for tim10-1 yeast inhibitor project, luminescence, uHTS. S. cerevisiae TIM10 strain growth, BacTiter-Glo luminescence, 24 h. inhibition, % at 10 µM. hit rate 1.4% among 330,000. AID 463195, 2010;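 active = inhibition of 40% or more at the single tested concentration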;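 also: wild-type TIM10 isogenic control strain grown at permissive 25 °C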
CR mimetic SO – reduction of superoxide in aged yeast, primary screen, HTS; S. cerevisiae aged cells, superoxide DHE fluorescence; hits give low values; superoxide response (% of plate mean), % at 10 µM; hit rate 0.18% among 330,000;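 active = superoxide response under a set limit, about three screen SD below normal, cut at about 65% in these data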;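 also: yeast aged for seven days with compound at 30 °C before DHE staining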
tim10-1 confirm – growth inhibitors of tim10-1 mutant yeast, confirmation, single concentration, luminescence, S. cerevisiae; shares compounds with tim10-1 inh; S. cerevisiae tim10-1 ts strain growth, BacTiter-Glo, 24 h; inhibition, % at 20 µM; hit rate 56% among 7,400; AID 463213, 2010;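 active = inhibition of yeast growth at or above a set limit in either of two repeat tests at 20 µM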;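 also: tim10-1 mutant grown at permissive 25 °C to find synthetic lethal compounds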
TIM10 conf – growth inhibitors of wild-type TIM10 yeast, confirmation, counter-screen for tim10-1 synthetic lethality project, single concentration, luminescence, S. cerevisiae | S. cerevisiae tim10 strain growth, BacTiter-Glo luminescence, 24 h | AID 463215, 2010 | shares compounds with TIM10 inh | hit rate 63% among 4,600 | inhibition, % at 10 µM;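 active = inhibition of yeast growth at or above a set limit in either of two replicates at 10 µM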; also: this counterscreen used the strain with wild-type TIM10
tim23-1 conf – tim23-1 mutant yeast growth inhibitors, confirmation, luminescence, single concentration; shares compounds with tim23-1 inh; S. cerevisiae tim23-1 growth, BacTiter-Glo luminescence, 24 h; inhibition, % at 20 µM; hit rate 83% among 4,400; AID 463218, 2010;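 active = inhibition above about 39% in either of two replicate wells at 20 µM, limit read from the data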;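 also: temperature-sensitive tim23-1 mutant grown at 25 °C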
Of the large screens only hits and unclear results are named; the others gave an inactive call (follow-up assays come after a bar, where shown). The list is not random: actives were taken first. Their share in the collection is about 3.8%.

Cc1nc2ccccc2c(=O)n1/N=C/c1ccc([N+](=O)[O-])o1	tim10-1 inh 53, tim23-1 inh 71, TIM10 inh 50 | tim10-1 confirm 75 | TIM10 conf 68 | tim23-1 conf 73
N/C(=N\OC(=O)c1cccs1)c1ccccc1	tim10-1 inh 65, tim23-1 inh 71, TIM10 inh 70 | tim10-1 confirm 63 | TIM10 conf 36 | tim23-1 conf 67
OC(c1ccccc1)c1ccncc1 (configuration not stated)	none
COc1ccc(/C(N)=N/OC(=O)CC2CCCCC2)cc1	tim10-1 inh 59, tim23-1 inh 57, TIM10 inh 66 | tim10-1 confirm 64 | TIM10 conf 38 | tim23-1 conf 54
CCOC(=O)C(C(=O)OCC)C(C(=O)OCC)N1CCOCC1 (configuration not stated)	tim10-1 inh 63, tim23-1 inh 57, TIM10 inh 68 | tim10-1 confirm 60 | TIM10 conf 71 | tim23-1 conf 59
COc1ccc2c(c1)CC/C2=N\OC(=O)c1ccccc1C	tim10-1 inh 43, tim23-1 inh 70, TIM10 inh 73 | tim10-1 confirm inactive | TIM10 conf 87 | tim23-1 conf 75
C/C(=N\NC(=S)NC1CCCCC1)c1cccs1	tim10-1 inh 41.0, tim23-1 inh 52.8, TIM10 inh 57.6 | tim10-1 confirm inactive | TIM10 conf 36.2 | tim23-1 conf 49.0
Cc1cccc(C(=O)N/N=C/c2coc3ccccc3c2=O)c1	none
O=C(OCc1csc(Nc2ccccc2)n1)c1ccc(Cl)cc1	tim10-1 inh 47, tim23-1 inh 61, TIM10 inh 58 | tim10-1 confirm inactive | TIM10 conf 41 | tim23-1 conf 44
Cc1nc(SCC(=O)Nc2ccc(CN3CCCC3)cc2)c2c(C)c(C)sc2n1	tim10-1 inh 51, tim23-1 inh 53, TIM10 inh 51 | tim10-1 confirm 62 | TIM10 conf 38 | tim23-1 conf 57
CC1(C)CNC(=O)CC(C)(C)N1	none
NC(=O)C1CC(=O)N(c2ccc(OCc3ccc(F)cc3)cc2)C1 (configuration not stated)	none
COc1cccc(CN2CC(C(=O)NCCOc3ccccc3F)CCC2=O)c1 (configuration not stated)	none
N/C(Cc1ccc([N+](=O)[O-])cc1)=N\OC(=O)c1cccc(Br)c1	tim10-1 inh 70, tim23-1 inh 91, TIM10 inh 95 | tim10-1 confirm 43 | TIM10 conf 95 | tim23-1 conf 86
O=C(CCc1ccccc1)NNC(=S)NC(=O)c1ccccc1	none
Cc1ccc(OCCCC(=O)ON=C(N)c2ccccc2C)cc1	tim10-1 inh 60, tim23-1 inh 62, TIM10 inh 41 | tim10-1 confirm 64 | TIM10 conf 50 | tim23-1 conf 61
O=C(Nc1ccc(O)cc1)c1ccccc1OCc1ccccc1	tim10-1 inh 45, tim23-1 inh 53 | tim10-1 confirm inactive | tim23-1 conf 53
O=c1c2ccccc2nc2oc3ccccc3n12	none
CC(=O)c1ccc(S(=O)(=O)Nc2c(C)nn(C)c2C)cc1	none (no result: CR mimetic SO)
CN1CCN(CC(=O)Nc2sc3c(c2C(=O)Nc2ccccc2)CCCC3)CC1	none
CS(=O)(=O)Nc1nc2n(n1)C(c1ccccc1)CC(c1ccccc1)N2 (configuration not stated)	none
CC(C)(C)c1ccc(C(=O)O/N=C(\N)c2ccccc2)cc1	tim10-1 inh 57.2, tim23-1 inh 83.5, TIM10 inh 82.5 | tim10-1 confirm 45.0 | TIM10 conf 91.8 | tim23-1 conf 78.5
CC(Oc1ccccc1F)C(=O)NNC(=O)c1cccc(S(=O)(=O)N2CCN(C)CC2)c1 (configuration not stated)	none

Source: PubChem BioAssay
